Whole data set: some 68,000 sequences, median “fluorescence intensity (a.u.)” near 9,100, cut for the highest 2% near 16,000. The full list was thinned out, with the highest values kept by preference.

Chain of OsWRKY34 (Q0JBA9 entry or part of it): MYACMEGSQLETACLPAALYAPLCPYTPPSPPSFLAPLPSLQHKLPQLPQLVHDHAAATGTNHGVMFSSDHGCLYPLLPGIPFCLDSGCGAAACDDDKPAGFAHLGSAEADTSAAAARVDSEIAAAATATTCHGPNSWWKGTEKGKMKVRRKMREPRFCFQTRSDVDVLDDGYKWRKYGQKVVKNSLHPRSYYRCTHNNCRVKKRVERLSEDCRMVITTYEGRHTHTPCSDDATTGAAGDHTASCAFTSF

The target in the assay is OsWRKY34 (Oryza sativa, UniProt Q0JBA9 1-250). Nature of the assay: protein-binding microarray (RPBM); PBS, 2% BSA, 51.3 ng/ul salmon testes DNA, 50 uM zinc acetate, 200 nM TF, 25 C, 1 h; high values mean tight binding. As to conditions: protein: recombinant; tags: N-terminal polyhistidine and DsRed monomer fusion (pET32a); label: CyDye5-dUTP incorporated in the synthesized complementary strand; 3' TTTTT single-stranded linker to array surface; dsDNA, one strand shown. The method, boiled down:
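The binding signal is fluorescence intensity per feature, in arbitrary units, read on an Axon 4000B scanner. Polyhistidine- and DsRed-tagged transcription factors (N-terminal fusions) from E. coli BL21-CodonPlus were purified on Ni–NTA and applied at 200 nM for 1 h at 25 °C to a double-stranded, BSA-blocked custom Agilent array in buffer with 50 µM zinc acetate.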
With “GAGATGGGGAGGGAGGCCGGCCGGGAGAGGGAGAGAGAGGCGGAGTCACCTAGTGCAG”, the binding signal is 8890 fluorescence intensity (a.u.).
As for “CGTGTCTTGTGTGTTTCCTGTCTCGCGAGCCTTCCACATACGGAGTCACCTAGTGCAG”, the figure is 15000 fluorescence intensity (a.u.).
Under “TTTTGTCTACTGCGCCTACCACGCCGTTGTCCACTACCTCCGGAGTCACCTAGTGCAG” stands 10400 fluorescence intensity (a.u.); under “ACTTAGCAGCACTTGTCCCGTTCTCCTGAAGACAGTCCAACGGAGTCACCTAGTGCAG”, 9480 fluorescence intensity (a.u.).
Under “TATTTTCCGTGTGTACCGTTCCGGTTATCAATACCAGCGCCGGAGTCACCTAGTGCAG” stands 8380 fluorescence intensity (a.u.); under “CAAAATCCTTTTTCTTTTTTTCATTTTTTCTGTGCTTTTTCGGAGTCACCTAGTGCAG”, 8680 fluorescence intensity (a.u.); under “GCCCTTAACGCGATCATGTAACAATGTATCTAAGCCTATACGGAGTCACCTAGTGCAG”, 8200 fluorescence intensity (a.u.).
Regarding “ATGGTGGCCGGTCTTTTTTCCTCTTCGCTCGATGCCAAAACGGAGTCACCTAGTGCAG”, the binding signal is 8270 fluorescence intensity (a.u.).
As for “GTCGTTCGCTCTTTTATCCTTTTCGGACAATTTCACTTTCCGGAGTCACCTAGTGCAG”, the figure is 19200 fluorescence intensity (a.u.).
As for “TCCTACACCACCCCGTTCTCGCGCCCATCGATCCAACCGACGGAGTCACCTAGTGCAG”, the figure is 8920 fluorescence intensity (a.u.).
Under “ATTTGACGCCGTTACTTTTTTTAAAAATGTTTGGCCGTTCCGGAGTCACCTAGTGCAG” stands 8270 fluorescence intensity (a.u.).
For the sequence “AAAAAGTCAACGGCGTCAAACATTTAGGGATGGAGGGAGTCGGAGTCACCTAGTGCAG”, the binding signal was 8190 fluorescence intensity (a.u.).
Under “TCCTTCTCTGACTCTGTCTTGGCCATCCTATTCCTAGCTCCGGAGTCACCTAGTGCAG” stands 10600 fluorescence intensity (a.u.); under “CATCCAAATAGGTTCTTTTAGTTCAATTTTGGGGCAGTTTCGGAGTCACCTAGTGCAG”, 9920 fluorescence intensity (a.u.).
Under “CATTCTCTTCTCAACCAATAACAACTCTTCCACCATTCACCGGAGTCACCTAGTGCAG” stands 9540 fluorescence intensity (a.u.); under “AGGGATAGATTGGCTTAGGGGCGGGTGGGTCTAGAGATTTCGGAGTCACCTAGTGCAG”, 27000 fluorescence intensity (a.u.); under “CTAGCTTCGCCATCCACATTCTTCTTGCTTCTTGCTCCTCCGGAGTCACCTAGTGCAG”, 12700 fluorescence intensity (a.u.).
Under “TTGGGAGGGATGGGGCGGTGGTTAGGGGATGAGCGGAGGACGGAGTCACCTAGTGCAG” stands 13200 fluorescence intensity (a.u.).
Take “TAGAGTGGTTGGTTGGGTACTTGGGTTGGGTTGGGTGGTCCGGAGTCACCTAGTGCAG”: the binding signal is 24300 fluorescence intensity (a.u.).
Under “TGAGTTTGTTTGCTGGGTTGGTTCGTGCGTTTTCTTGGATCGGAGTCACCTAGTGCAG” stands 18800 fluorescence intensity (a.u.); under “CCATCGTTTCTCCCCGACGCCCTCGCCATCCTCCTCGCCACGGAGTCACCTAGTGCAG”, 10500 fluorescence intensity (a.u.).
As for “GGGAGGGAGAGGAGGCGGAGGAGGAGGAGGTGGAGGAGTACGGAGTCACCTAGTGCAG”, the figure is 8610 fluorescence intensity (a.u.).
As for “CCGGGACGTGTGCCGCCGCTTAAGCCCGCTCTTTATACGTCGGAGTCACCTAGTGCAG”, the figure is 9690 fluorescence intensity (a.u.).
Consider “AACCTTTTCTTTCTTTCTTCACTTTGGTTGCGTTGCGTCTCGGAGTCACCTAGTGCAG”, for which the binding signal is 24200 fluorescence intensity (a.u.).
Take “CCCATGTTTTTTTTTCATATTTTGCAATCTTCGGTTTAAACGGAGTCACCTAGTGCAG”: the binding signal was 8520 fluorescence intensity (a.u.).
As for “ATAATAGGGTTATTCATAATATGGCAGGGTTTTTGGTTAGCGGAGTCACCTAGTGCAG”, the figure is 10300 fluorescence intensity (a.u.); as for “CTTAGGTCAACACCGAAAACTAATCACCATGTTGACTTTGCGGAGTCACCTAGTGCAG”, 9710 fluorescence intensity (a.u.).
As for “ACAGTACGCTACTATTCATACGCTAAATTTGTCTTTTTTACGGAGTCACCTAGTGCAG”, the figure is 9830 fluorescence intensity (a.u.); as for “TCCGCTCGTTCCTCTCCCGACGAGGGTGGGTGGGGTGGGGCGGAGTCACCTAGTGCAG”, 22700 fluorescence intensity (a.u.).
As for “TGTTCTTGAGTTGCTTATATATGGCCTTCTAGCTCAGCTCCGGAGTCACCTAGTGCAG”, the figure is 8540 fluorescence intensity (a.u.); as for “CCCTCTATAAATGGTTCCTATCACAACCACAAACACCACACGGAGTCACCTAGTGCAG”, 8240 fluorescence intensity (a.u.).
“GTAGTGCTGATGTTGTACTGTGTTTTTTTACCCGTTTTATCGGAGTCACCTAGTGCAG”: the binding signal was 11500 fluorescence intensity (a.u.).
As to “CTTCTATTTTCTTTCTGCTCTTCTCTTCTCTTGTCTACTTCGGAGTCACCTAGTGCAG”, the binding signal is 10300 fluorescence intensity (a.u.).
“GGGATTTTGTGTTTTTGGTTTTTCTGGAGGGTGCAGAAGGCGGAGTCACCTAGTGCAG”: the binding signal was 14700 fluorescence intensity (a.u.).
Under “TCATCAATGTCGACTTCTGTTTTGAAGTCGCTTTTTCATCCGGAGTCACCTAGTGCAG” stands 9100 fluorescence intensity (a.u.).
As for “GAGATAGATGGGCCTGAAATGCGCCGATGGTCAGGCCTGCCGGAGTCACCTAGTGCAG”, the figure is 8190 fluorescence intensity (a.u.); as for “CCGTTCGCCACGTCCATCCGTTTTCTGTGCCATAGGCAGGCGGAGTCACCTAGTGCAG”, 9340 fluorescence intensity (a.u.); as for “TTTCATTTCACTCGCTGGCATTTCATCTCCTTGACCTATCCGGAGTCACCTAGTGCAG”, 9400 fluorescence intensity (a.u.).
As for “CCGGCAAAAGTCTCTCCATCTTGTCATCGTCTTCTCCAGCCGGAGTCACCTAGTGCAG”, the figure is 8410 fluorescence intensity (a.u.).
For “AGTTTGTCATGGTCTAAAATATTACCCAGGTGTTCTTTGACGGAGTCACCTAGTGCAG”, the binding signal is 8760 fluorescence intensity (a.u.).
As for “AGAGCGGGTGGGAGGCGAAGTAGACAGGGGCGGGGCGCATCGGAGTCACCTAGTGCAG”, the figure is 15700 fluorescence intensity (a.u.); as for “GTTTGTCGTAGTAGTTTATTTTTGACACCGGCTTTCAAATCGGAGTCACCTAGTGCAG”, 9880 fluorescence intensity (a.u.).
“CTCCATTCTTGTTTGTTCCTTCTTTGCTTTCAGCTGCTTTCGGAGTCACCTAGTGCAG”: the binding signal was 15000 fluorescence intensity (a.u.).
Under “CGTTGACTTTTCTAAACATGTTTGACCGTTCGTCTTATTCCGGAGTCACCTAGTGCAG” stands 28400 fluorescence intensity (a.u.); under “TCTCCTCCCTCGTTTCTCCTGACACGCTCTCATCCTACAACGGAGTCACCTAGTGCAG”, 8660 fluorescence intensity (a.u.).
Under “TAGTTTTGTTTAATTCCTGTCTCGGGTTTGGTTGGTTGCTCGGAGTCACCTAGTGCAG” stands 19100 fluorescence intensity (a.u.); under “GACTTTTCACGTAACGTTTGACCATTTATCTTATTTATAACGGAGTCACCTAGTGCAG”, 9970 fluorescence intensity (a.u.); under “CAATTGGTTGGGTTTCTTGTGCCTACCTGTGTTTAAGTTCCGGAGTCACCTAGTGCAG”, 9160 fluorescence intensity (a.u.).
Under “ACTACATCCGCGCACCTGCTTTGCTCGTCGACGATTATAACGGAGTCACCTAGTGCAG” stands 12900 fluorescence intensity (a.u.).
As for “TTTGTGTAACCGATATGTGGGCCCCACATATTTTATTATTCGGAGTCACCTAGTGCAG”, the binding signal is 9030 fluorescence intensity (a.u.).
Under “TTCACGTAACTTACTTGCTCTAATCGTCGGTGGCTGGATCCGGAGTCACCTAGTGCAG” stands 9270 fluorescence intensity (a.u.); under “GTCTCGCTTTCTCTCTCTAGGGTTTTTCCCCACTTTCGTTCGGAGTCACCTAGTGCAG”, 13700 fluorescence intensity (a.u.).
As for “GACCTATTTTCGCGATTTTCCCCGGTTGACCACTACTTTTCGGAGTCACCTAGTGCAG”, the figure is 13100 fluorescence intensity (a.u.); as for “CTCGCCTCTAGGGTTCCGCCGTTTTCCGCGGCGCGCCACCCGGAGTCACCTAGTGCAG”, 9410 fluorescence intensity (a.u.).
For the sequence “GCGGGCAGTGGGCGCGAGATCTCATCCGAGTGGGTGGGCGCGGAGTCACCTAGTGCAG”, the binding signal was 8060 fluorescence intensity (a.u.).
As to “TTTTGCTTTGGTTGGTTTGCTCGTTTTTTTTTTCTTTTCTCGGAGTCACCTAGTGCAG”, the binding signal is 19600 fluorescence intensity (a.u.).
With “ATTTTCCTTGATTTTTTTTGTGTGTTTGGGAATTGGGATACGGAGTCACCTAGTGCAG”, the binding signal was 12600 fluorescence intensity (a.u.).
As for “ATGGATCATGGATGGCTCCCGTTGTCATTGTCGCGTCGTCCGGAGTCACCTAGTGCAG”, the figure is 9810 fluorescence intensity (a.u.).
Under “GCGTTTTCGGCGGGGAACGCGGGGAGGCGGGTGGGGTTGACGGAGTCACCTAGTGCAG” stands 21800 fluorescence intensity (a.u.).

These data come from article PMC7819943, “Rice protein-binding microarrays: a tool to detect cis-acting elements near promoter regions in rice”.
